An excerpt weighted towards active compounds, which were near 4.8% of everything screened.
D3 ag: activates the human D3 dopamine receptor; P35462; D3R DiscoveRx beta-arrestin cells, luminescence, 90 min; max activation, %; 410,000 tested, 0.58% active; in the data active = max activation above about 30%; also: 0% is about no effect
Target sequence (P35462 whole entry, looked up): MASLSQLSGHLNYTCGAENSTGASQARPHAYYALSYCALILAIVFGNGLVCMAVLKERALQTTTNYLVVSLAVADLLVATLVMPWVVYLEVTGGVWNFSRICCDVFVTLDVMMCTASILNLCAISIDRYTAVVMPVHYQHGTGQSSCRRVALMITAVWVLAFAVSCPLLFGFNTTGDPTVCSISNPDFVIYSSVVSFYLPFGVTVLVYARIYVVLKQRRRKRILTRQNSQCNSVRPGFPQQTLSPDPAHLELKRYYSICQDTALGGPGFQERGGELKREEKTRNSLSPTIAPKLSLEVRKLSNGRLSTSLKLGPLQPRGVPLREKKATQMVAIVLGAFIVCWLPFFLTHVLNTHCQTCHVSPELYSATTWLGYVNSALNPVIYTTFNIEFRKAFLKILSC
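Agonist mode: compounds and dopamine controls were applied to plated cells for 90 min at 37 degrees C after an overnight attachment at 1500 cells/well. Luminescent read-out followed 30 - 60 minutes at room temperature with DiscoveRx detection reagent.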
ATXN viability: viability counter-screen for ATXN expression inhibitors; S2 cells (HEK-293 line with an ATXN2-luciferase reporter) viability, CellTiter-Fluor protease fluorescence, 24 h; Potency, µM (highest dose often 56.7 µM), usual class: cytotoxic; 400,000 tested, 0.49% active; also: potency is read from the fitted curve at half-maximal effect; nearly all actives have a fitted effect of over 40% in size
HepG2 tox: kills HepG2 cells in TGF-b inhibitor counter-screen; AID 588856; 410,000 tested, 0.76% active; Potency, µM (titrated, usually from 46.1 µM), for the others: at the top dose activity change, negative = cytotoxicity, most hits filed as cytotoxic; HepG2 CAGA-GFP viability, ATP luminescence, 18 h; also: potency is read from the fitted curve at half-maximal effect
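HepG2 CAGA-GFP cells (1000/well, DMEM with 1% FBS) received compound, then TGF-beta at 500 pg/mL final, and were incubated 18 hours at 37 degrees C. Viability was read by CellTiter-Glo luminescence. Media-only wells were set as complete cell-killing and DMSO as no toxicity.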
TGFb inhibitor: blocks TGF-b signaling; HepG2 CAGA-GFP TGF-b/SMAD3 reporter, GFP fluorescence, 18 h; TGF-beta stimulated, 500 pg/mL final; Potency, µM (series often up to 46.1 µM), inactives show at the highest dose activity, negative = inhibition, most hits filed as inhibitors; 410,000 tested, 1.2% active; AID 588855; also: potency is read from the fitted curve at half-maximal effect; % is scaled to controls: 0 for no effect and ±100 for the full control effect; nearly all actives have a fitted effect of over 65% in size
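GFP signal (ex488/em500-530) from TGF-beta-stimulated HEPG2 CAGA-GFP cells, 500 pg/mL final, 18 h at 37 degrees C in DMEM plus 1% FBS, normalized to unstimulated and DMSO-stimulated controls.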
ATXN2 expr inh: ATXN2 expression inhibition. HEK-293 ATXN2-luciferase reporter, luminescence, 24 h. Potency, µM (doses to about 57 µM), for inactives: top-dose activity change, negative = inhibition, actives largely listed as inhibitors. 360,000 tested, 0.72% active; also: potency is read from the fitted curve at half-maximal effect; % is scaled to controls: 0 for no effect and ±100 for the full control effect; nearly all actives have a fitted effect of over 55% in size
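qHTS (up to 57 uM final) was run with 24 h compound exposure of reporter cells at 37 °C. Each well was multiplexed: SteadyGlo luminescence measured ATXN2-luciferase expression after a fluorogenic Gly-Phe-AFC viability readout (25 uM final).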
D3 antag: blocks the human D3 dopamine receptor; AID 652054; D3R cells, DiscoveRx beta-arrestin luminescence, antagonist mode; active compounds read low; 360,000 tested, 2.5% active; max response, negative = inhibition, %; P35462; in the data active = max response below about -50%; inconclusive = no clear call, values can overlap the other calls; also: % is scaled to controls: 0 for no effect and ±100 for the full control effect
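Cells expressing the human receptor were seeded at 1500 cells/well, incubated overnight at 37 degrees C in 5% CO2, then exposed to library compounds with dopamine controls for 90 minutes at 37 degrees C before luminescent detection.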
* hit, by the source's call; i = inactive; u = inconclusive; x = not tested or not shown. Unless noted, calls follow the shape of the dose curve; as a rule, active = well fitted curve in the direction sought with a large enough effect; inconclusive = small, poorly fitted or top-dose-only effect, or another doubt; inactive = no such curve, though single readings can be large; an effect the other way counts as inactive or inconclusive.

SMILES | D3 ag | ATXN viability | HepG2 tox | TGFb inhibitor | ATXN2 expr inh | D3 antag
Cc1oc(-c2cccc(NC(=O)C3CCCN(C)C3)c2)nc1CNC(=O)c1coc2c1C(=O)CCC2 (stereo unspecified) | x | i | x | x | x | x
CC1CCC/C(=N\NC(=S)NCc2ccccc2)C1 (stereo unspecified) | -1 | i | -1% | 3% | 0% | 0
CCCCN(C=O)c1c(CC)nc2ccc(C(=O)Nc3cc(-c4ccccc4)ccc3OC)cn12 | -9 | i | -11% | 7.1µM* | u | 1
O=C(CSCc1ccc(Cl)cc1)Nc1cc([N+](=O)[O-])ccc1O | -9 | u | -8% | u | u | 0
Cc1ccc(CNC(=O)CCc2ccc(S(=O)(=O)NCC(C)C)cc2)cc1 | -7 | i | 0% | 0% | -21% | -51*
Cc1ccc2oc3nc(C)c(C(=O)O)cc3c(=O)c2c1 | 3 | i | 11µM* | u | 11% | -8
COC1CCCN(C(=O)c2ccc(OC3CCN(CCc4ccccc4)CC3)cc2)C1 (stereo unspecified) | -10 | i | -18% | 14% | -21% | -55*
CCC(c1nnnn1-c1c(C)cccc1C)N1CCN(C/C=C/c2ccccc2)CC1 (stereo unspecified) | -4 | u | -12% | u | -33% | u
COc1ccc(CNC(=O)c2sc(=O)n(Cc3ccccc3C)c2C)cc1 | 1 | i | -23% | 1% | u | -28
Cc1ccc(C)c(N2CCN(CCCNC(=O)Cn3c(=O)c4cccn4c4cccnc43)CC2)c1 | -22 | i | -15% | 3% | -23% | -98*
CCOc1ccc(NC(=O)CSc2nc3ccccc3nc2N2CC(C)OC(C)C2)cc1 (stereo unspecified) | -1 | i | -1% | 0% | -11% | 11
CN1CCCN([C@@H](c2ccccc2)c2ccc(Cl)cc2)CC1 | x | i | x | x | x | x
O=C(CCl)N(c1ccccc1)C1CCCCC1 | -11 | u | 18µM* | u | u | -65*
COc1cccc(C(C(=O)NC2CCCC2)N(Cc2ccco2)C(=O)c2ccco2)c1OC (stereo unspecified) | 0 | i | -15% | -20% | -6% | -65*
Cc1onc(-c2ccccc2)c1C(=O)O/N=C(\N)c1ccc([N+](=O)[O-])o1 | 0 | u | 13µM* | 13µM* | x | -23
CCOC(=O)c1c(CN(C)C)oc2cc(CN(C)C)c(O)c(CSc3ccccc3)c12 | -21 | i | -22% | 38% | -13% | -59*
Cc1cc(=O)oc2cc(OCC(O)CN3CCc4ccccc4C3)ccc12 (stereo unspecified) | -22 | i | -13% | -17% | -4% | -55*
Brc1cccc[n+]1CCCCCC[n+]1ccccc1Br | x | x | -25% | 9% | x | x
COc1ccc(C(=O)C2C(=O)C(=O)N(Cc3ccco3)C2c2cccs2)cc1 (stereo unspecified) | x | x | -19% | 0% | x | x
Cn1cc(S(C)=O)c(=O)c2ccc(F)cc21 (stereo unspecified) | 4 | i | x | x | 8% | x
N#CC[C@H](c1ccccc1)N1CCN(Cc2ccccc2)CCC1=O | 34* | i | -3% | 3% | 7% | -10
COC(=O)c1cccc(C(=O)NCc2nc(-c3ccccc3NC(C)=O)oc2C)c1 | x | i | x | x | x | x
CCc1ccc2[nH]c(=O)c(CN(Cc3ccco3)Cc3nnnn3Cc3ccco3)cc2c1 | x | x | -1% | -5% | x | x
C(=C\c1ccccc1)/CN1CCN(C(c2cc3ccccc3o2)c2nnnn2C2CCCCC2)CC1 (stereo unspecified) | -13 | i | -3% | -4% | 5% | -76*
Oc1ccc(-c2n[nH]c(=S)n2-c2ccc3c(c2)OCCO3)c(O)c1 | 5 | i | -48% | 14µM* | u | -7
SMILES | D3 ag | ATXN viability | HepG2 tox | TGFb inhibitor | ATXN2 expr inh | D3 antag
C/C(=N\NC(=O)c1ccccc1)c1ccccc1F | -2 | i | 13% | 20% | 73% | 4
COc1ccc(NC(=O)Nc2cc(C(=O)NCc3ccc(C)cc3)ccc2N2CCCC2)cc1 | 6 | i | -7% | 5% | -4% | x
COc1ccc(-c2nc3scc(CCNS(=O)(=O)c4ccc(Oc5ccccc5)cc4)n3n2)cc1OC | 1 | x | -9% | 0% | x | x
CC(C)(C)NNC(=S)Nc1cccc(C(F)(F)F)c1 | 7 | i | -10% | u | u | 11
COCCCN1C(=O)c2[nH]nc(-c3ccccc3O)c2C1c1ccc(Cl)cc1 (stereo unspecified) | 1 | u | -36% | 0% | -14% | -21
C=CCC[C@H](Cc1ccc(F)cc1)C(=O)OC[C@H](Cc1c[nH]c2ccccc12)NC(=O)[C@@H](CC=C)CC(=O)N[C@@H](CO)Cc1ccccc1 | 9 | 18µM* | 13µM* | u | 16µM* | -10
CCOc1ccc(NC(=O)CN2CCN(c3ccccc3C)CC2)cc1S(=O)(=O)N1CCCC1 | -24 | i | -17% | 0% | -11% | -62*
Cc1nc2c(C(=O)NCCC(C)C)cnn2c(C)c1Cc1c(F)cccc1Cl | -6 | i | -24% | -13% | -3% | x
O=C(NCCCN1CCN(c2ccc(F)cc2)CC1)NC12CC3CC(CC(C3)C1)C2 | -1 | i | -11% | 4% | u | -82*
O=C(O)[C@@H]1C[C@H](CP(=O)(O)O)CCN1 | 7 | x | x | x | x | x
O=C(/C=C\c1ccco1)Oc1cccc2cccnc12 | -1 | i | -74% | 3.2µM* | x | u
CC(=O)Nc1cc(O)c2nonc2c1O | x | x | 0.56µM* | 0.56µM* | x | x
Cc1ccccc1NC(=O)CCC(=O)N/N=C/c1cc([N+](=O)[O-])ccc1O | -14 | i | -33% | -7% | -22% | -58*
c1ccc2c(NC3CCCC3)nnc(NC3CCCC3)c2c1 | 1 | u | -27% | u | u | -71*
CN1CCCN(Cc2ccc(Cl)cc2Cl)CC1 | -34 | i | -4% | 20% | -10% | -78*
O=C(NC(=S)NCc1ccccc1)C1CCCCC1 | -2 | i | -28% | 0% | 0% | -54*
Cc1ccc(NC2=C(Cl)C(=O)c3ccccc3C2=O)cc1 | -2 | x | -6% | u | u | u
